Each structure is given as a SMILES string. About 83,000 compounds went through this panel and 20% of them were active in at least one assay; those are over-represented in the sample as a whole.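 Percent growth is the endpoint: 0 to 100 indicates growth inhibition (40 means 60% inhibition), 0 means no net growth, and negative values indicate cell death.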 Values without a mark were called inactive. Activity calls are given as the source filed them.

This assay concerns RPMI-8226 leukemia. Put plainly: NCI-60 one-dose screen, 48 h (100 = growth as untreated, 0 = no growth, -100 = all killed). The note with it: 10 µM. Here is the method:
Growth inhibition of the RPMI-8226 human tumor cell line is measured as a screen for anti-cancer activity. Cells are grown in 96 well plates and exposed to the test compound for 48 hours. Compounds are tested at a single concentration, which is 10^-5 M for most compounds. The reported endpoint is percent growth (GI% or GIPRCNT), where numbers from 0 - 100% represent growth inhibition, and numbers from -100% - 0 represent cell death. For example, a value of 40 represents 60% growth inhibition. A value of 0 means no net growth occurred over the course of the experiment. A value of -40 indicates 40% of cells at the beginning of the experiment died by the end of the experiment. A value of -100 means all cells are dead at the end of the experiment.
NCI-60 Human Tumor Cell Lines Screen was performed using the standard one-dose NCI protocol, which is described in more detail at https://dtp.cancer.gov/discovery_development/nci-60/default.htm.
Compounds with GIPRCNT values below 10 were considered active. Activity score was based on GIPRCNT using the following formula: […]
Score is 0 for GIPRCNT values of 100 or above, 50 for GIPRCNT values of 0, and 100 for GIPRCNT values of -100.
Regarding `S=c1[nH]ccn1-c1c(Cl)cccc1Cl`, the growth is 89%.

With `CCCCCCNC(=O)Oc1ccc(/C(=C(/CC)Cc2ccccc2)c2ccc(OCCN3CCCCC3)cc2)cc1`, the growth is 68.2%.

As for `CC1CC(=O)OC(C)C1` (stereo not given), the growth was 104%.

As to `COc1ccc(Cl)cc1-n1nnc(-c2nc3ccccc3[nH]2)c1N`, the growth is 53.9%.

For `Cc1ccc(NC(=O)Nc2c(Cl)cccc2Cl)cn1`, the growth is 62.9%.

As to `c1ccc2c(c1)oc1c3cccnc3ccc21`, the growth was 97.1%.

For the compound `C#Cc1ccc(-n2c(/C=C/c3ccc4ccccc4c3)nc3ncccc3c2=O)cc1`, the growth is -8.86% (active).

With `O=C1/C(=C\c2ccccc2)CN(C(=O)c2ccccc2)C/C1=C\c1ccccc1`, the growth is -27% (active).

Turning to `CCN(CC)CCOc1nc2cc(OC)c(OC)cc2c2c1-c1ccc(OC)cc1C2=O`, the growth is 49.2%.

Turning to `O=C(CSSCC(=O)c1ccc(Cl)cc1)c1ccc(Cl)cc1`, the growth was 24.9%.

As to `CCCCCCCCCCCCCCCCN(C(C)c1ccccc1)S(=O)(=O)c1ccc(OC)c(N)c1` (stereo not given), the growth is 103%.

As for `COc1ccc(C2CC(c3ccc(N(C)C)cc3)=NN2c2ccc(S(N)(=O)=O)cc2)cc1` (stereo not given), the growth is 34.1%.

In the case of `CC1(C)Cc2c(sc3ncn4nc(-c5ccc(O)cc5)nc4c23)CO1`, the growth was 57.7%.

As for `COc1ccc(/C=C2/CN(CCC#N)C/C(=C\c3ccc(OC)cc3)C2=O)cc1`, the growth is -17.2% (active).

As for `COC(=O)c1c(-c2ccccc2)csc1NC(=O)c1c(-c2ccccc2)noc1C`, the growth is 27.9%.

As for `Nc1ccccc1NC(=O)CCCCC(=O)Nc1ccc2c(c1)/C(=C/c1ccc[nH]1)C(=O)N2`, the growth is 56.2%.

On to `O=C(Nc1ccc(CO)cc1)c1ccccc1Nc1ccnc(C(F)(F)F)c1`, for which the growth was 89%.

Take `COc1cc(-c2nc(-c3nnc(-c4ccccc4Cl)o3)c3ccccn23)cc(OC)c1OC`: the growth was 50.2%.

With `O=C(Nc1ccncc1)C(=O)c1cn(S(=O)(=O)c2ccc(F)cc2)c2ccccc12`, the growth was 15.5%.

`COc1ccc2c(c1)sc1nc(-c3ccccc3)c(-c3cccnc3)n12`: the growth was 79%.

For the compound `CC/C(=C(/c1ccc(OCCN(C)C)cc1)c1ccc(OC(=O)CCCCCCCCC(=O)c2c(C)[nH]c(/C=C3\N=C(c4ccc[nH]4)C=C3OC)c2C)cc1)c1ccccc1`, the growth is 48.4%.

As for `O=C(Nc1cccc(-n2cc(-c3ccncc3)c(-c3ccc(O)c(Cl)c3)n2)c1)Nc1cccc(C(F)(F)F)c1`, the growth is -29.4% (active).

Turning to `CCOC(=O)C(CSC(c1ccccc1)(c1ccccc1)c1ccccc1)NC(=O)C(CSC(c1ccccc1)(c1ccccc1)c1ccccc1)NC(c1ccccc1)(c1ccccc1)c1ccccc1` (stereo not given), the growth was 105%.

Consider `CCOC(=O)N1C=CC2C=CC1C1C=CC=CC2N1C(=O)OCC` (stereo not given), for which the growth was 89.5%.

On to `C[N+](C)(C)c1ncnc2nc[nH]c12`, for which the growth is 103%.

In the case of `FC(F)(F)c1ccc(-c2cnc(Cl)nc2N2CCC3(CC2)OCCO3)cc1`, the growth is 76.3%.

With `Cc1ccc(NC(=O)Nc2cccnc2)cc1NC(=O)Nc1cccnc1`, the growth is 42.9%.

On to `O=C(c1cccs1)c1ccccc1Cc1ccccc1`, for which the growth is 100%.

For the compound `CCN(CC)CCOc1nc2ccc(OC)cc2c2c1-c1ccc(OC)cc1C2=O`, the growth is -24.5% (active).

With `COc1ccc(S(=O)(=O)Nc2c(/C=C\c3cc(OC)c(OC)c(OC)c3)ccc(OC)c2O)cc1`, the growth is 7.59% (active).

For `Cc1ccc(NC(=O)NC2CCCCC2)cc1`, the growth was 108%.

Turning to `CC(C)(C#N)Nc1ccccc1`, the growth was 105%.

Consider `O=C(Cc1csc2nc(-c3ccc(Cl)cc3)cn12)N/N=C/c1ccccc1O`, for which the growth is 23.6%.

Consider `Nc1c(C(=O)Nc2ccccc2)sc2nc3c(cc12)CCCC3`, for which the growth is 15.4%.

As for `CCN(CC)CCC(CNc1c(C)cnc2cc(Cl)ccc12)c1ccc(Cl)c(Cl)c1` (stereo not given), the growth is 24.5%.

As to `O=C(CCCCCCC(=O)Nc1cccnc1)NO`, the growth was -14.9% (active).

On to `CC/C(=C(/c1ccc(OCCN(C)C)cc1)c1ccc(OC(=O)CCCCC(=O)c2c(C)[nH]c(/C=C3\N=C(c4ccc[nH]4)C=C3OC)c2C)cc1)c1ccccc1`, for which the growth was 25.4%.

Take `O=C(N/N=C/c1cc2ccccc2c2ccccc12)c1cc(O)c(O)c(O)c1`: the growth is 78.8%.

In the case of `COc1cc(-c2cc(/C=C/C(=O)c3ccc4c(c3)OCO4)[nH]n2)cc(OC)c1OC`, the growth was -11.6% (active).

For the compound `O=C1/C(=C\c2ccc(Br)cc2)CN(C(=O)c2ccccc2F)C/C1=C\c1ccc(Br)cc1`, the growth is -37.7% (active).
